Experimental findings from PubChem BioAssay (Tox21) are described below.

A short description of test [1]: Nuclear factor erythroid 2-related factor 2/antioxidant responsive element (Nrf2/ARE) small molecule agonists: qHTS cell viability counter screen in human keratinocytes (AID 1919968; active = well fitted curve in the direction sought with a large enough effect in the repeat runs; an effect the other way counts as inactive or inconclusive; note: nearly all actives have a fitted effect of over 55% in size; note: potency is the fitted concentration of half-maximal effect). The method, boiled down:
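Seed 1,500 KeratinoSens cells per well, then incubate 5 h at 37 C/5% CO2. Add compounds in DMSO and incubate 23 h. Add CellTiter-Fluor, wait 1 h and read fluorescence.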
(In general: Quantitative high-throughput screening tests each substance at several concentrations.)

The nature of test [2]: Nuclear factor erythroid 2-related factor 2/antioxidant responsive element (Nrf2/ARE) small molecule agonists: luciferase reporter gene qHTS assay in human keratinocytes (AID 1919969). Note: nearly all actives have a fitted effect of over 35% in size. A general note: A reporter such as luciferase makes a cellular process visible.
Test [3] deals with Gonadotropin-releasing hormone receptor (Homo sapiens) (UniProt P30968). Kind of test: Human gonadotropin-releasing hormone receptor (GnRHR) small molecule agonists, calcium flux assay in GnRHR-HEK293 cells (AID 1920063). Note: nearly all actives have a fitted effect of over 35% in size. An outline of the steps: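 Cells: HEK293 stably expressing human GnRHR. Steps: overnight (18 h) culture, 1 h calcium dye loading at 37 C, compound addition, kinetic fluorescence read at 480/540 nm. Each compound tested at 15 concentrations in triplicate.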
On the technique in general: Calcium flux is commonly read through the fluorescence of an indicator in the cells.

The target of test [4] is KiSS-1 receptor (Homo sapiens) (UniProt Q969F8). Kind of test: Human kisspeptin (KISS1R) small molecule agonists, calcium flux assay in KISS1R-HEK293 cells (AID 1920064; active = well fitted curve in the direction sought with a large enough effect in the repeat runs; an effect the other way counts as inactive or inconclusive). An outline of the steps:
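Cells plated and incubated 18 h; dye added, 1 h at 37 C; compounds in DMSO pinned in; signal read at 480/540 nm every second for 3 min. Each compound tested at 15 concentrations in triplicate.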

Test [5] in a line: G protein-coupled receptor (GPCR) small molecule agonists, calcium flux assay: HEK293 wild type cell line counter screen (AID 1920065). An outline of the steps:
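Counter-screen of the Tox21 10K library for non-specific calcium release: dye-loaded cells received compounds in DMSO and were monitored by kinetic fluorescence (480/540 nm, 3 min). Fifteen concentrations, run in triplicate.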

Test [6] is described as follows: p53 small molecule agonists, cell-based qHTS assay with human liver microsomes (AID 1963577).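 Note: p53 response element beta-lactamase reporter cells with liver microsomes plus NADPH.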 The method, boiled down:
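16 h, 37 C exposure of p53RE-bla cells to compounds with human liver microsomes and NADPH (0.5 mg/mL final each); detection via LiveBLAzer mixture, 2 h dark at room temperature.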

Test [7] is described as follows: p53 small molecule agonists, cell-based qHTS assay with rat liver microsomes (AID 1963578). The method, boiled down: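 With rat liver microsomes and NADPH present (0.5 mg/mL final each), p53RE-bla cells are treated with compound for 16 h at 37 C. LiveBLAzer detection mixture is then applied for 2 h at room temperature in the dark.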
Test [8] is described as follows: p53 small molecule agonists, cell-based qHTS assay with human liver microsomes: qHTS cell viability counter screen (AID 1963579). Note: nearly all actives have a fitted effect of over 45% in size. An outline of the steps: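 In this multiplexed counter screen, the reporter plates were subsequently treated with CellTiter-Glo so that cell viability, reflected by luminescence, could be recorded for p53RE-bla cells dosed 16 h with compounds under microsomal activation (HLM and NADPH).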

A short description of test [9]: p53 small molecule agonists, cell-based qHTS assay (AID 1963582; active = well fitted activation curve with a large enough effect in the signal ratio in the repeat runs, not every such curve was filed as active; the % refers to the signal ratio). An outline of the steps:
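Quantitative HTS in p53RE-bla cells: after a 5 h settling period, compounds delivered in DMSO were left on cells for 16 h at 37 C, and reporter induction was measured as fluorescence following 2 h substrate loading.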

In test [10] the target is 5-hydroxytryptamine receptor 2A (Homo sapiens) (UniProt P28223). Kind of test: 5-hydroxytryptamine receptor 2A (HTR2A) small molecule antagonists, cell-based qHTS assay (AID 1963586). Note: nearly all actives have a fitted effect of over 45% in size. The method, boiled down: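 Antagonist-mode intracellular calcium assay: DOI (4 nM) added after 5 min compound pre-incubation at room temperature to dye-loaded HTR2A-CHO cells. Fluorescence followed for 3 min, sampled every second.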

Test [11] has the same target. Kind of test: 5-hydroxytryptamine receptor 2A (HTR2A) small molecule agonists, cell-based qHTS assay (AID 1963587). Note: nearly all actives have a fitted effect of over 30% in size. The method, boiled down: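 HTR2A-CHO cells, plated 18 h at 37 C/5% CO2, dye-loaded 1 h at 37 C; compounds in DMSO added by pin tool (agonist mode). Intracellular calcium flux read as kinetic fluorescence on FDSS over 2 min at 1 s intervals.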
Test [12] concerns the target Muscarinic acetylcholine receptor M1 (Homo sapiens) (UniProt P11229). Kind of test: Cholinergic receptor muscarinic 1 (CHRM1) small molecule antagonists, cell-based qHTS assay (AID 1963588). Note: nearly all actives have a fitted effect of over 40% in size. The method, boiled down: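 CHRM1-CHO calcium-flux assay, antagonist mode. Cells were seeded 18 h, dye-loaded 1 h at 37 C and given compound for 5 min at RT, then acetylcholine was added at 50nM. FDSS fluorescence was read 3 min; 15 concentrations, three runs.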

Test [13] has the same target. Kind of test: Cholinergic receptor muscarinic 1 (CHRM1) small molecule agonists, cell-based qHTS assay (AID 1963589). Note: nearly all actives have a fitted effect of over 35% in size. The method, boiled down: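 Agonist-mode qHTS in CHO cells stably carrying human muscarinic M1. Intracellular calcium is tracked by fluorescence every second after compound transfer; each compound runs at 15 concentrations in three independent runs.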

The nature of test [14]: cAMP Responsive Elements (CRE) small molecule agonists, cell-based qHTS assay (AID 1963590). An outline of the steps:
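Agonist mode qHTS in CRE-bla HEK 293T cells: compounds dosed from DMSO for 3 h at 37 C/5% CO2, followed by LiveBLAzer B/G FRET substrate for 2 h at room temperature.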

Test [15] has as its target D(2) dopamine receptor (Homo sapiens) (UniProt P14416). Kind of test: Dopamine D2 receptor (DRD2) small molecule antagonists, cell-based qHTS assay (AID 1963595; active = well fitted inhibition curve with a large enough effect in the signal ratio in the repeat runs, with a control signal flat; the % refers to the signal ratio; note: potency is the fitted concentration of half-maximal effect). The method, boiled down:
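Antagonist mode in DRD2-HEK293 cells: after compound addition with 0.1 mM Ro20-1724, cells received quinpirole (12 nM) and NKH477 (200 nM) for 30 min at room temperature; HTRF cAMP read after 1 h detection.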

Test [16] in a line: cAMP Responsive Elements (CRE) small molecule antagonists, cell-based qHTS assay (AID 1963591; active = well fitted inhibition curve with a large enough effect in the signal ratio in the repeat runs, not every such curve was filed as active; the % refers to the signal ratio). An outline of the steps:
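Antagonist mode: test compounds are co-incubated with the adenylyl cyclase activator NKH477 (0.25 uM final) on CRE-bla HEK293T cells for 3 h at 37 °C, followed by LiveBLAzer substrate loading.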

The target of test [17] is D(2) dopamine receptor (Homo sapiens) (UniProt P14416). Kind of test: Dopamine D2 receptor (DRD2) small molecule agonists, cell-based qHTS assay (AID 1963594). Note: nearly all actives have a fitted effect of over 35% in size. An outline of the steps:
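HEK293 cells stably expressing DRD2 were cultured 24 h at 37 C, then given Ro20-1724 (0.1 mM final) and compounds for 10 min at room temperature. NKH477 (200nM) was then added for 30 min. cAMP was read by HTRF.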

In test [18] the target is Beta-2 adrenergic receptor (Homo sapiens) (UniProt P07550). Kind of test: Adrenergic beta2 receptor (ADRB2) small molecule antagonists, cell-based qHTS assay (AID 1963592). Note: series mostly up to about 92 µM; nearly all actives have a fitted effect of over 50% in size. The method, boiled down:
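Cells (CHO, stable ADRB2 overexpression) incubated 18-20hr at 37C; compounds added from DMSO; agonist mix (1nM isoproterenol, 100uM IBMX, 25uM Ro-20-1724) added; 0.5hr RT; d2-cAMP and anti-cAMP-cryptate added; 1hr RT; 665/615 nm read.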

The nature of test [19]: p53 small molecule agonists, cell-based qHTS assay with rat liver microsomes: qHTS cell viability counter screen (AID 1963580). Note: nearly all actives have a fitted effect of over 45% in size. An outline of the steps: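 In HCT-116 cells carrying a p53 response element-bla reporter, compounds were metabolically activated in situ by rat liver microsomes with NADPH over 16 h. Cell ATP content then served as the cytotoxicity measure.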
The target of test [20] is Beta-2 adrenergic receptor (Homo sapiens) (UniProt P07550). Kind of test: Adrenergic beta2 receptor (ADRB2) small molecule agonists, cell-based qHTS assay (AID 1963593).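 Note: CHO cells stably overexpressing human ADRB2.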 An outline of the steps: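 CHO cells stably over-expressing ADRB2 were plated overnight at 37C, then dosed with compounds plus a stimulation mix containing 100uM IBMX and 25uM Ro-20-1724 for 0.5hr at room temperature. cAMP was measured by HTRF competition, 1hr.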

Molecules are shown by their SMILES. Values without a mark were called inactive. Results filed as inconclusive are left out. Calls of active or inactive are those of the source. Unless noted, calls come from the whole dose curve.

KiSS-1 receptor (Homo sapiens), sequence (Q969F8 whole entry, looked up): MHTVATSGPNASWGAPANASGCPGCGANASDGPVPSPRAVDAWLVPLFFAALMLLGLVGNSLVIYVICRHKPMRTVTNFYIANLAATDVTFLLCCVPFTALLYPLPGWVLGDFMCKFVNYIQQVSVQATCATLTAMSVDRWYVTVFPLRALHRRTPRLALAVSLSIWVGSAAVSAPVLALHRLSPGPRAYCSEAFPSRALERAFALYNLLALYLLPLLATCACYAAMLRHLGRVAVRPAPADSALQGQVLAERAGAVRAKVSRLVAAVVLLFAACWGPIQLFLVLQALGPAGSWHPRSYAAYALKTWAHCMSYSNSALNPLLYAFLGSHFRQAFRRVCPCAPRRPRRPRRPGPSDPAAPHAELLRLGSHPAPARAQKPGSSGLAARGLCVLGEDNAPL
Beta-2 adrenergic receptor (Homo sapiens), sequence (P07550 whole entry, looked up): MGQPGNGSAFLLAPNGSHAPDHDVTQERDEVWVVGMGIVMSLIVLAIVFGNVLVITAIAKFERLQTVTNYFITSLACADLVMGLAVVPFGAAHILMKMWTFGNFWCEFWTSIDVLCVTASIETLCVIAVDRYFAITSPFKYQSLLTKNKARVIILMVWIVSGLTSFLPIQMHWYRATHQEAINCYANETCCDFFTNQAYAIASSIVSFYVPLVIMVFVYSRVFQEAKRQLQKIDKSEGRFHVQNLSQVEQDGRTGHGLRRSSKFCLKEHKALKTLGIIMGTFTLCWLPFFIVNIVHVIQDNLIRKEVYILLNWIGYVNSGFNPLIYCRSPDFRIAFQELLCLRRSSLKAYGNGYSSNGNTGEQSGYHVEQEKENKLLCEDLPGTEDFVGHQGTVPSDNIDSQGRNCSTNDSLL
Muscarinic acetylcholine receptor M1 (Homo sapiens), sequence (P11229 whole entry, looked up): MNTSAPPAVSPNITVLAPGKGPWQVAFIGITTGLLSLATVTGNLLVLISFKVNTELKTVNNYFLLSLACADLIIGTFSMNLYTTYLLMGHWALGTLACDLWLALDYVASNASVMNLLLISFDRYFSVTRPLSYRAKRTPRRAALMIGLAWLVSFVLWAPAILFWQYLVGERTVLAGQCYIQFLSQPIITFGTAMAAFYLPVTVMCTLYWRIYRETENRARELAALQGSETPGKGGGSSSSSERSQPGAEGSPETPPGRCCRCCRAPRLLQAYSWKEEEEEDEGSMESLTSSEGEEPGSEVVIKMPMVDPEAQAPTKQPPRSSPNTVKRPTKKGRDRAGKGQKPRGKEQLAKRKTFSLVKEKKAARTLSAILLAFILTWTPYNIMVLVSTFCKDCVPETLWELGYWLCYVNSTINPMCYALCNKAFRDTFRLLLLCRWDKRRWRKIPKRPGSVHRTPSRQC
Gonadotropin-releasing hormone receptor (Homo sapiens), sequence (P30968 whole entry, looked up): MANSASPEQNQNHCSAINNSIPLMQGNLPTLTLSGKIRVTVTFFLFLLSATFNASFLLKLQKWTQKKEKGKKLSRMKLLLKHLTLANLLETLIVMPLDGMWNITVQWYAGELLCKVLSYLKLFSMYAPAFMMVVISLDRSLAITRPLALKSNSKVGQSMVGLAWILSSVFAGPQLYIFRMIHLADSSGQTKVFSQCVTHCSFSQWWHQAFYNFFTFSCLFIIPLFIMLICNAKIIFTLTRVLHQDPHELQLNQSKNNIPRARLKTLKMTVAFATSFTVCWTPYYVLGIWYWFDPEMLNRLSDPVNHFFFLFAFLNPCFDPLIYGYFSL
D(2) dopamine receptor (Homo sapiens), sequence (P14416 whole entry, looked up): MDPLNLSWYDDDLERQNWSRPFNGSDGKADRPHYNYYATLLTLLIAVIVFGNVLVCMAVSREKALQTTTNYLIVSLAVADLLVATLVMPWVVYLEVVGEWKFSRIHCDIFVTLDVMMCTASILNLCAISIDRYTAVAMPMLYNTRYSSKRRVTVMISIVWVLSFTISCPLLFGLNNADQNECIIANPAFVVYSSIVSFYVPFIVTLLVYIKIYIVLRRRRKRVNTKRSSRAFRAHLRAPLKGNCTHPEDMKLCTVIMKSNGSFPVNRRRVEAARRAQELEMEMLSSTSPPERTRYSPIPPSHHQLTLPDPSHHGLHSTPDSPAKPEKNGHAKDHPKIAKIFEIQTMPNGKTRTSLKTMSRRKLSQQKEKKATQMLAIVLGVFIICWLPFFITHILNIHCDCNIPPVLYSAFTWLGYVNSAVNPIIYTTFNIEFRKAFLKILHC
5-hydroxytryptamine receptor 2A (Homo sapiens), sequence (P28223 whole entry, looked up): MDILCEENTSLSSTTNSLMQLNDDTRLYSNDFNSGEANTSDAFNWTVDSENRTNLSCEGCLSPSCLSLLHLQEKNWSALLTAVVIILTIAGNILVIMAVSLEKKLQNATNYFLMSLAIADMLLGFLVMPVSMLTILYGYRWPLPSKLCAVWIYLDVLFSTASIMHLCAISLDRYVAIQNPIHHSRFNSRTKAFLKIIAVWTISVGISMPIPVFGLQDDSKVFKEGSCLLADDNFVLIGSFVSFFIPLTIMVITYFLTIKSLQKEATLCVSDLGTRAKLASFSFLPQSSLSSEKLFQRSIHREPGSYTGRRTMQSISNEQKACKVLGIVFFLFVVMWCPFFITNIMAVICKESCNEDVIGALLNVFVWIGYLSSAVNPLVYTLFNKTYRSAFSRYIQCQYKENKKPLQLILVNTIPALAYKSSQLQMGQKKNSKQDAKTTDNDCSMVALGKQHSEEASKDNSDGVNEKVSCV

As for `CC(C(=O)O)c1ccc2c(c1)CC(=O)c1ccccc1S2` (configuration not stated), the Potency entry in [1], in test [2], in test [3], in [6], in test [7] and in [8] was “inactive” in each case. The Potency entry in test [9], in [10], in test [11], in [12], in test [13] and in test [14] was “inactive” throughout. In [15], the Potency result is “inactive”. Further, the outcome in [4] and in test [5] was inactive.
Turning to `OCCN(CCO)c1ccccc1`, the Potency result in test [1], in test [2], in test [3], in test [6], in [7] and in [8] was “inactive” each time. Also, the Potency entry in [9], in test [10], in test [11], in [12], in test [13] and in [16] was “inactive” throughout. Also, the Potency result in [17] and in test [15] was “inactive” in each case. Further, the outcome in test [4] and in [5] was inactive.
Consider `C1=CCCC1`, for which the Potency entry in test [1], in [2], in test [3], in test [6], in test [7] and in test [8] was “inactive” each time. The Potency entry in test [9], in [10], in test [11], in [12], in [13] and in [14] was “inactive” each time. The Potency entry in test [16], in test [18] and in test [17] was “inactive” in each case. Besides, the outcome in test [4] and in test [5] was inactive.
Take `CC(=O)OC(C)(C)C`: the Potency entry in test [1], in test [2], in test [3], in [6], in test [7] and in test [8] was “inactive” in each case. In addition, the Potency result in test [9], in [10], in test [11], in test [13], in test [14] and in test [16] was “inactive” throughout. The Potency entry in test [18], in test [17] and in test [15] was “inactive” each time. The outcome in [4] and in test [5] was inactive.
For `CN1CCN(CCCN2c3ccccc3Sc3ccc(C(F)(F)F)cc32)CC1`, the values for the Potency in test [1] and in [15] were 29.8 µM (active) and 0.0298 µM (active), respectively. In addition, the Potency result in test [2], in test [3], in [6], in test [7], in test [8] and in test [19] was “inactive” throughout. Further, the Potency result in [18], in test [20] and in test [17] was “inactive” throughout. Further, the result in test [4] and in [5] was inactive.
As for `CC(C)CCCC(C)(C)O`, the Potency result in test [1], in test [2], in test [3], in test [6], in test [7] and in test [8] was “inactive” each time. The Potency entry in test [9], in test [10], in [11], in test [12], in [13] and in [14] was “inactive” in each case. The Potency entry in test [16], in [18], in [17] and in test [15] was “inactive” in each case. Further, the outcome in test [4] and in test [5] was inactive.
Consider `C=CCc1ccccc1OCC(O)CNC(C)C` (configuration not stated), for which the Potency entry in [1], in [2], in test [3], in [6], in [7] and in [8] was “inactive” each time. In addition, the Potency entry in test [9], in [10], in [11], in test [12], in test [13] and in test [14] was “inactive” each time. In addition, the Potency entry in [16] and in test [17] was “inactive” each time. Further, the outcome in [4] and in [5] was inactive.
